Measurements: article PMC5540273 (PLoS ONE, 2017)

Experiments:
Conditions in all cases: concentration: 1 μM,replicates: in singlicate; n = 1
PLK2 = system: PLK2
PLK3 = system: PLK3
PLK4 = system: PLK4
PRKCD = system: PRKCD
PRKCE = system: PRKCE
PRKCH = system: PRKCH
PRKCI = system: PRKCI
PRKCQ = system: PRKCQ
PRKD1 = system: PRKD1
PRKD2 = system: PRKD2
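Further: KINOMEscan kinase panel screen.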

Structure (SMILES)	%Inh (PLK2)	%Inh (PLK3)	%Inh (PLK4)	%Inh (PRKCD)	%Inh (PRKCE)	%Inh (PRKCH)	%Inh (PRKCI)	%Inh (PRKCQ)	%Inh (PRKD1)	%Inh (PRKD2)
CC(C)c1nc(-c2cccc(NS(=O)(=O)c3ccccc3)c2)c(-c2ccnc(Nc3ccc4c(c3)CN(C)CC4)n2)s1 [GSK1649598]	0%	0%	99.8%	0%	0%	0%	45%	11%	93.9%	99.9%
O=C(Nc1cccc(C(F)(F)F)c1)c1cccc(Oc2ccc3nccn3n2)c1	11%	0%	0%	22%	1%	0%	13%	51%	0%	0%
CCN1CCN(CCCC(=O)Nc2n[nH]c3nc(-c4ccc(O)cc4)c(Br)cc23)CC1 [SB-731579]	0%	0%	0%	64%	70%	19%	2%	0%	1%	0%
C[C@@H](Oc1cc(-n2cnc3cc(-c4ccncc4)ccc32)sc1C(N)=O)c1ccccc1Cl [GSK479719]	99.5%	–	29%	0%	18%	12%	0%	2%	0%	0%
Cc1ccc(C(=O)Nc2ccc(Oc3ccc4nc(NC(=O)C5CC5)cn4c3)c(F)c2)c(=O)n1-c1ccccc1	0%	0%	35%	0%	0%	0%	28%	24%	0%	0%
CNC(=O)c1ccccc1Nc1nc(Nc2cccc(CS(C)(=O)=O)c2)ncc1C.O=CO [GSK1520489]	68%	17%	100%	13%	77%	0%	17%	42%	0%	6%
O=C1NCCc2[nH]c(-c3ccncc3)cc21	37%	40%	30%	27%	59%	58%	18%	46%	72%	0%
